PubChem BioAssay (NCI)
This is part of a sample that, as a whole, favours compounds with a hit. Of some 83,000 tested, about 20% had one in any assay.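 Treatment: one concentration, 48 hours, 96-well format. Scoring: percent growth, with anything below 10 considered active.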 Unmarked numbers belong to inactive results. Active and inactive are the calls of the source.

System: HL-60(TB) leukemia
Assay: NCI-60 one-dose screen, 48 h (100 = growth as untreated, 0 = no growth, -100 = all killed)
Conditions: 10 µM unless noted

For `Oc1[nH]c2ccc(Cl)cc2c1/C=c1/ccc2c(c1)N=C(c1cccs1)N=2`, the growth was 98.4%.

In the case of `CCNCCNc1cc(-c2ccc(C(F)(F)F)cc2)c(C#N)c2nc3ccccc3n12`, the growth is reported as -65.9% (active).

In the case of `COc1cc(C2C3=C(COC3=O)N(CCO)c3cc4c(cc32)OCO4)cc(OC)c1O` (centres undefined), the growth is reported as 4.08% (active).

In the case of `N/C(=N\C(N)=N\c1nc2ccccc2s1)c1ccncc1`, the growth is reported as 35.2%.

`COc1ccc(/C(C)=C(\c2ccc(OCCN3CCCCCC3)cc2)c2ccc(OC(=O)C3CCCCC3)cc2)cc1` was tested, and the growth was -41.1% (active).

For `COc1ccc(Nc2nccc(Nc3ccc4[nH]ncc4c3)n2)cc1`, the growth was 59.6%.

In the case of `COc1cc(C(=O)n2nc(NCCCc3ccccc3)c3cc(N)ccc32)cc(OC)c1OC`, the growth is reported as 69.5%.

`O=C1c2ccccc2C(=O)c2c(N=Nc3[nH]c(=S)[nH]c3O)cccc21` was tested, and the growth was -32.1% (active).

In the case of `O=C(/C=C/C12c3ccccc3C(c3ccccc31)C1C(=O)NC(=O)C12)c1ccc(Br)cc1` (centres undefined), the growth is reported as 2.14% (active).

`COC(=O)c1c2c(c(C)[n+]([O-])c1C)C(=O)C(NCc1cccc(Cl)c1)=CC2=O` was tested, and the growth was -56.1% (active).

Work on `O=S(=O)(NCCCNc1nccc(-c2c(-c3ccc(F)c(O)c3)nc3sccn23)n1)c1ccc(Cl)cc1` yielded a growth of 83.1%.

In the case of `CO[C@H]1C[C@@H]2CC[C@@H](C)[C@@](O)(O2)C(=O)C(=O)N2CCCC[C@H]2C(=O)O[C@H]([C@H](C)C[C@@H]2CC[C@@H](O)[C@H](OC)C2)CC(=O)[C@H](C)C=C(C)[C@@H](O)[C@@H](OC)C(=O)[C@H](C)C[C@H](C)/C=C/C=C/C=C1C`, the growth is reported as 83%.

For `C=C1C(=O)O[C@H]2[C@H]1CC/C(COC(=O)C(=O)c1c[nH]c3ccc(Cl)cc13)=C\CC[C@@]1(C)O[C@@H]21`, the growth was -44.6% (active).

In the case of `O=S(Cc1ccccc1)/C(=C/NC(=S)Nc1ccccc1)c1ccccc1` (centres undefined), the growth is reported as 106%.

`CCSc1nnc(NC(=O)Cc2ccc(Cl)cc2)s1` was tested, and the growth was 96.8%.

With `CCSc1oc(-c2ccccc2)nc1[P+](c1ccccc1)(c1ccccc1)c1ccccc1` the growth was -35.1% (active).

For `O=C(c1cnn2c1NC(c1ccc(F)cc1)C2)N1CCCCC1` (centres undefined), the growth was 99.7%.

With `O=C1N=C(N2CCOCC2)S/C1=C\c1cn(-c2ccccc2)nc1-c1ccccc1` the growth was 105%.

With `COc1ccc(/C(=C2\O[C@@H]([C@H](O)CO)[C@H]3OC(C)(C)O[C@@H]23)c2cc(OC)c(OC)c(OC)c2)cc1O` the growth was -2.8% (active).

Work on `C=C(C)[C@@H]1CC[C@]2(C(=O)N3CCN(CC)CC3)CC[C@]3(C)[C@H](CC[C@@H]4[C@@](C)(CCC(=O)N5CCN(CC)CC5)[C@H](C(=C)C)CC[C@]43C)[C@@H]12` yielded a growth of 30.4%.

`C[C@H]1[C@H](C)CC[C@]2(C(=O)N3CCN(C)CC3)CC[C@]3(C)C(=CC[C@@H]4[C@@]5(C)C/C(=C/c6cccnc6)C(=O)C(C)(C)[C@@H]5CC[C@]43C)[C@H]12` was tested, and the growth was -54.4% (active).

With `c1cc2cccc3c4cccc5cccc(c(c1)c23)c54` the growth was 109%.

`Cc1nn(-c2ccccc2)c2nc3c(c(-c4ccc(Cl)cc4)c12)CNC1(CCSCC1)N3` showed a growth of 72.9%.

`CCC12OC(COc3ccccc3)CN1CCN2c1ccccc1` (centres undefined) showed a growth of 94.7% [100 µM].

Compound `C/C(=N\NC(=O)Cn1c(-c2ccc(S(C)(=O)=O)cc2)nc2ccccc21)c1ccc(Cl)cc1` has a growth of 74.8%.

With `O=S(=O)(NCCCNc1nccc(-c2c(-c3cccc(F)c3)nc3occn23)n1)c1cccc2ccccc12` the growth was -26.8% (active).

`CC(C)Cc1ccc([C@H](C)C(=O)O)cc1` was tested, and the growth was 92.9%.

With `CCCCCCCCCCCCOc1ccccc1C=O` the growth was 89.9%.

With `O=C1OCC2=C1C(c1cccc(Br)c1)c1cc3c(cc1N2CCO)CCC3` (centres undefined) the growth was -25.5% (active).

In the case of `C[C@H]1C=C(C[C@@H](O)CCCCCCCCCC[C@@H](O)[C@H]2CCC(=O)O2)C(=O)O1`, the growth is reported as 102%.

With `N=C(N)c1ccc(-c2ccc(-c3cc(Cl)cc(Cl)c3)s2)cc1` the growth was -57.6% (active).

For `N#CCc1ncc(-c2ccc(C(F)(F)F)cc2)c(NC2CCCCCC2)n1`, the growth was -28.4% [100 µM] (active).

`CC(C)=CCC[C@](C)(O)[C@H]1CC[C@]2(C)[C@@H]1CC[C@@H]1[C@@]3(C)C/C(=C/c4ccco4)C(=O)C(C)(C)[C@@H]3CC[C@]12C` gave a growth of 119%.

With `COc1cccc(/C=C2/C(=O)N(Cc3ccco3)SC2=S)c1OC` the growth was 94.5%.

`C[C@@H](C[C@H](CC1CC1)c1ccccc1)c1ccc2ccccc2c1` gave a growth of 107%.

With `CC/C=C\C[C@H](O)C/C=C1/C(=O)C=C[C@@H]1C/C=C\CCCC(=O)OC` the growth was -12.3% (active).

`Nc1ccc(-c2cccs2)cc1NC(=O)c1ccc(CCCC(=O)Nc2ccc(C3CC3N)cc2)cc1` (centres undefined) gave a growth of 66%.

In the case of `CC(=O)CC(C)(C)c1ccc(Cl)cc1`, the growth is reported as 69.9%.

In the case of `N#C/C(=C\c1ccccn1)c1nc2cc(Cl)ccc2s1`, the growth is reported as 52%.

Compound `O=C(N/N=C/c1ccc([N+](=O)[O-])cc1)c1ccc(Br)o1` has a growth of 123%.

In the case of `COc1ccc(Cn2cc(C(=O)N=Nc3c(O)[nH]c4c(C)cccc34)nn2)cc1`, the growth is reported as 78.9%.

`COc1cc2c(c(OC)c1OC)CCC(c1cccc(NC(=O)c3cccc(Br)c3)c1)O2` (centres undefined) showed a growth of 97%.

Work on `COc1cc(NC(C)CCCN)c2nc(C)ccc2c1Oc1ccc(F)cc1` (centres undefined) yielded a growth of 87.9%.

For `O=C(/C=C/C12c3ccccc3C(c3ccccc31)C1C(=O)NC(=O)C12)c1ccccc1` (centres undefined), the growth was 9.79% (active).

In the case of `COc1ccc(-n2cc(COc3ccc4c5ccnc(C)c5n(CC(C)C)c4c3)nn2)cc1`, the growth is reported as -10.6% (active).

`CC/C(Cc1ccccc1)=C(\c1ccc(OCCN2CCCCCC2)cc1)c1ccc(OC(=O)NCc2ccccc2)cc1` gave a growth of 37%.

`[2H]C([2H])([2H])Oc1ccc(F)cc1/C=C/C(=O)/C=C(O)/C=C/c1cc(F)ccc1OC([2H])([2H])[2H]` showed a growth of 77.3%.

For `CC(=O)c1nc2ccccc2n1CCn1cc(CC(N)C(=O)O)c2ccccc21` (centres undefined), the growth was 100%.

For `O=C(N/N=C/c1ccc(O)cc1O)c1cccnc1`, the growth was -17.2% (active).

Work on `OCc1cc(CN2CCCCC2)c(O)c2ncccc12` yielded a growth of 33.2%.

Compound `O=C(Nc1cccc2c(O)c(N=Nc3ccc(S(=O)(=O)Nc4nccs4)cc3)cc(N=Nc3ccc(S(=O)(=O)Nc4nccs4)cc3)c12)C(Cl)Cl` has a growth of 102%.

With `CS(=O)(=O)c1ccc(-c2[nH]c3ccc(F)cc3c2/C=N/NC(N)=S)cc1` the growth was -50.2% (active).

In the case of `CN(C)c1ccc(/C=C/c2c(F)cccc2F)cc1`, the growth is reported as 98.8%.

With `CC(O)c1cc[cH-]c1.[Fe+2].c1cc[cH-]c1` (centres undefined) the growth was 92.9%.

In the case of `CC(C)(C)c1nn(-c2ccccc2)c2c1COCN2Cc1ccc(Cl)cc1`, the growth is reported as 43.5%.

With `C=C1CC[C@@H]2[C@](C)(COC(C)=O)[C@H](OC(C)=O)CC[C@@]2(C)[C@@H]1CC(Nc1ccc(S(=O)(=O)Nc2ccc(Cl)nn2)cc1)C1=CCOC1=O` (some centres undefined) the growth was -17.5% (active).

With `CCCOC(=O)c1c(C)n(C)c2scc[n+]12` the growth was 92.6%.

Compound `COCCn1cc(-c2nc(-c3cc4cccnc4n3C)cs2)c2ccccc21` has a growth of 42.2%.

`COc1cc2c(cc1OCCCOc1cc3c(cc1OC)C(=O)N1CC(F)(F)C[C@H]1C=N3)N=C[C@@H]1CC(F)(F)CN1C2=O` was tested, and the growth was -12.2% (active).

Compound `CCCCCCSc1ncnc2nc[nH]c12` has a growth of 72.2%.

`C1CCC(C(CC2CCCCN2)C2CCCCC2)CC1` (centres undefined) gave a growth of 11.1%.

In the case of `CC(C)NCC(O)COc1ccc(CCOCC2CC2)cc1` (centres undefined), the growth is reported as 92.8%.

Work on `COc1ccc(Nc2nc(N)nc3c(=O)[nH]ccc23)cc1` yielded a growth of 96.1%.

`O=C(CCl)NNc1nccc(Nc2ccc(S(=O)(=O)Nc3ccncc3)cc2)n1` was tested, and the growth was 36.5%.

Compound `Cn1cc(-c2nc(-c3c[nH]c4ncc(F)cc34)cs2)c2cccnc21` has a growth of 103%.

`CC(=O)OCC(OC(C)=O)C(OC(C)=O)C(OC(C)=O)C(OC(C)=O)C(/C=N/Nc1ccccc1)=N/Nc1ccccc1` (centres undefined) gave a growth of 59.4%.

`C/C(=N\OC(=O)Nc1cccc(Cl)c1)c1ccccc1` was tested, and the growth was 110%.

`CCN(CC)CCC(=O)Nc1ccc(Cn2nnc3c2C(=O)c2nnn(Cc4ccc(NC(=O)CCN(CC)CC)cc4)c2C3=O)cc1` was tested, and the growth was -36.4% (active).

With `COc1cc(C2=NOC(c3cc(OC)c(OC)c(OC)c3)C2)ccc1OCCCCOc1cc2c(cc1OC)C(=O)N1CCC[C@H]1C=N2` (some centres undefined) the growth was -22.7% (active).

`CCN(CC)c1ccc2cc(NC(=O)OCCNC(=O)CCNC(=O)[C@H](CC(C)C)NC(=O)C(C)(C)NC(=O)C(C)(C)NC(=O)[C@H](CC(C)C)NC(=O)CCNC(=O)C(C)(C)NC(=O)[C@H](CC(C)C)NC(=O)CCNC(=O)[C@@](C)(CC)NC(=O)[C@H](C)NC(=O)CCNC(=O)C(C)(C)NC(=O)[C@H](C)NC(=O)[C@@H]3CCCN3C(=O)[C@@](C)(CC)NC(=O)[C@H](Cc3ccccc3)NC(=O)C3CCCN3C(=O)C(C)(C)NC(=O)C3CCCN3C(=O)C(C)(C)NC(C)=O)c(=O)oc2c1` (some centres undefined) was tested, and the growth was -67.7% (active).

With `COc1ccc(C2=NN(C(C)=O)C(c3cn(-c4ccccc4)nc3-c3ccc(Cl)cc3)C2)cc1` (centres undefined) the growth was 3.16% (active).

`CCN(CC)c1cc2oc3cc(N)cc(=N)c-3nc2cc1C` was tested, and the growth was -15.2% (active).

Compound `CSc1nc(N)c2[nH]c(-c3cc4ccccc4[nH]c3=O)nc2n1` has a growth of 88.8%.

Compound `O=C(Nc1ccccc1O)c1ccc(-c2ccc(Cl)cc2Cl)o1` has a growth of 83.7%.
